Data reported in article PMC11062922 (Nature Chemical Biology, 2023).

The compounds below were run on PLK1. Details: read-out: apparent Kd; compound concentrations: 100 nM and 1000 nM (sheet 'Samples'), CATDS: 1; n = 1.
Design: species or system human, MV4-11 + K-562 + COLO205 + SK-N-BE2 + OVCAR-8

SMILES | potency estimated from few doses [nM]
NC(=O)c1sc(-n2cnc3ccccc32)cc1OCc1ccccc1Br [GSK1023156A] | 814
COc1cccc(C2=C(N(C)c3ccccc3)C(=O)NC2=O)c1 [SB-334865] | 1420
Cc1ccccc1COc1cc(-n2cnc3cc(Cl)ccc32)sc1C(N)=O [GW813349X] | 1570

What follows are compounds tested on RIPK2. Details: read-out: apparent Kd; compound concentrations: 100 nM and 1000 nM (sheet 'Samples'), CATDS: 1; n = 1.
Design: species or system human, MV4-11 + K-562 + COLO205 + SK-N-BE2 + OVCAR-8

SMILES | potency estimated from few doses [nM]
CNC(=O)c1cncc(/C=C/c2ccccc2C)c1 [GW445015X] | 795
Cc1cc(O)cc(C)c1/C=C/c1cncc(C(=O)OC(C)(C)C)c1 [GW439255X] | 437
CNC(=O)c1cncc(/C=C/c2c(Cl)cccc2Cl)c1 [GW445014X] | 773

Each compound was assayed on ROCK1. Details: read-out: apparent Kd; compound concentrations:100 nM and 1000 nM (sheet 'Samples'); n = 1.
Design: species or system human, MV4-11 + K-562 + COLO205 + SK-N-BE2 + OVCAR-8

SMILES | potency estimated from few doses [nM]
CC1=C(C(=O)Nc2ccc3[nH]ncc3c2)C(c2ccc(Cl)c(Cl)c2)CC(=O)N1 (stereo not drawn) [GSK299115A] | 112
C[C@@H]1CC[C@H](C(=O)NC2CCCCC2)CN1c1cc(-c2ccc3c(N)n[nH]c3c2)nc(N)n1 [GSK2291363A] | 2010
CCn1c(-c2nonc2N)nc2cnc(Oc3cccc(NC(=O)c4ccc(N(C)C)cc4)c3)cc21 [GSK248233A] | 230

These compounds were tested on ROCK2. Details: read-out: apparent Kd; compound concentrations:100 nM and 1000 nM (sheet 'Samples'); n = 1.
Design: species or system human, MV4-11 + K-562 + COLO205 + SK-N-BE2 + OVCAR-8

SMILES | potency estimated from few doses [nM]
CC1=C(C(=O)Nc2ccc3[nH]ncc3c2)C(c2ccc(Cl)c(Cl)c2)CC(=O)N1 (stereo not drawn) [GSK299115A] | 140
C[C@@H]1CC[C@H](C(=O)NC2CCCCC2)CN1c1cc(-c2ccc3c(N)n[nH]c3c2)nc(N)n1 [GSK2291363A] | 1450
CCn1c(-c2nonc2N)nc2cnc(Oc3cccc(NC(=O)c4ccc(N(C)C)cc4)c3)cc21 [GSK248233A] | 181
